Each structure is given as a SMILES string. Compounds without any hit were thinned out: in the full panel of roughly 83,000, 20% have a hit.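 Testing used 96-well plates and a 48-hour single-concentration exposure. Example: -40 means 40% of the starting cells died.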 Values without a mark were called inactive. Calls of active or inactive are those of the source. The calls were made as follows: active = growth percent below 10; inactive = the rest.

One assay concerns HCC-2998 colon. The assay can be described thus: NCI-60 one-dose screen, 48 h (100 = growth as untreated, 0 = no growth, -100 = all killed). Conditions: 10 µM unless noted.
Turning to `COc1ccc(-c2cc(-c3ccc(Cl)cc3)c(C#N)c(=O)n2CCCCC(=O)Nc2ccccc2N)cc1`, the growth is 68.3%.

As for `C=C1C(=O)O[C@H]2[C@H]1CC/C(COC(=O)NCc1ccc(Cn3c(=O)sn(CCI)c3=O)cc1)=C\CC[C@@]1(C)O[C@@H]21`, the growth was 107%.

Consider `CC(=O)OC[C@]12CCC(C)(C)C[C@H]1[C@@]1(O)[C@H](O)C[C@@H]3[C@@]4(C)CCCNC(C)(C)[C@@H]4CC[C@@]3(C)[C@]1(C)CC2`, for which the growth is 109%.

Take `Cc1cc(=O)[nH]c2c(C#N)cnn12`: the growth was 101%.

As to `O=C(OCc1ccc2c(Cl)cc(Cl)c(O)c2n1)n1cncn1`, the growth is 54.4%.

As for `O=C1/C(=C/c2ccc(-c3ccc(Br)cc3)o2)SC(=S)N1CCc1ccc(O)cc1`, the growth is 93.6%.

Turning to `O=C1CC(N2C(=O)/C(=C/C(Cl)=C\c3ccc([N+](=O)[O-])cc3)SC2=S)C(=O)N1c1ccc(Cl)cc1` (stereo not drawn), the growth is -22.9% (active).

In the case of `CCN(CC)c1nc(SCc2ccccc2Cl)ncc1C`, the growth is 106%.

Take `N#Cc1c(-c2ccccc2)cc(-c2ccccc2)n(CCCCCC(=O)Nc2ccccc2N)c1=O`: the growth was 80.5%.

As for `CCS/C(Nc1ccccc1)=C(\C#N)C(=O)N/N=C/c1ccc(Cl)cc1Cl`, the growth is 48.4%.

Turning to `N#CC1=C(N)Oc2c(sc3c(Br)cccc23)C1c1ccc(F)cc1` (stereo not drawn), the growth is 23.5%.

For `O=C(Cn1c2c(c3ccccc31)CCCC2)Nc1ccc(-c2nc3ccccc3s2)cc1`, the growth is 108%.

Consider `COc1cc(-c2csc(NC(=O)c3cc(-n4cnc(C)c4)cc(C(F)(F)F)c3)n2)cc(OC)c1OC`, for which the growth is 83.9%.

Turning to `CCN(CC)CCCN1C(=O)c2c(c(C)c3c(oc4cc(O)ccc43)c2C)C1=O`, the growth is -88.9% (active).

Turning to `COc1cc2oc(-c3cccc(NC(=O)c4cccc(Br)c4)c3)cc(=O)c2c(OC)c1OC`, the growth was 57.8%.

In the case of `O=C(Cn1c(=O)sc2nc3ccccc3nc21)Nc1ncc(Cc2cccc(Cl)c2Cl)s1`, the growth was 101%.

For `COc1ccc(OC)c(C(=O)/C=C/c2cc3c(c(OC)c2OC)OCO3)c1`, the growth is 86.3%.

In the case of `COC(=O)CCC(=O)C(=O)OC`, the growth is -38.5% [10 mM] (active).

For the compound `O=C1c2c(c3c4ccccc4[nH]c3c3ccc4ccccc4c23)C(=O)N1CCN1CCCCC1`, the growth was -0.0363% (active).

For `CCO/C=N/C1=C(C#N)C(c2ccc(OC)cc2)c2sc3c(F)cccc3c2O1` (stereo not drawn), the growth was 70.8%.

Consider `COCCn1c(-c2csc(-c3cn(C)c4ccc(OC)cc34)n2)cc2cccnc21`, for which the growth was -3.8% (active).

As for `CN1C(=O)/C(=C/c2cn(-c3ccccc3)nc2-c2ccccc2)SC1=S`, the growth is 115%.

As for `CC(C)NC1CCC(Nc2ccnc3cc(Cl)ccc23)CC1` (stereo not drawn), the growth is 101%.

For `O=S(=O)(Nc1cc(Br)c(O)c2ccccc12)c1ccc(F)cc1`, the growth is 97.8%.

Take `CCN(CC)CCOc1ccc(-c2c(-c3ccccc3)c(=O)oc3ccccc23)cc1`: the growth was 99.1%.

On to `O=C(/C=C/c1cn(-c2ccccc2)nc1-c1ccc([N+](=O)[O-])cc1)c1ccc(Cl)cc1`, for which the growth is -22% (active).

Consider `Cc1cc2c(O)c(-c3cccc(Cl)c3)c3sc(=O)oc3c2cc1C`, for which the growth was 73.1%.

On to `Cc1cccc(Cl)c1NC(=O)c1ccc2nc(NC(=O)NCCN(C)C)sc2c1`, for which the growth is 105%.

With `O=C(c1ccccc1)C1C(=O)N2C(=S)N(c3ccccc3)C(=O)C2C1c1ccc(Cl)cc1` (stereo not drawn), the growth was 94.8%.

In the case of `N#Cc1nc(-c2ccccc2)oc1S(=O)(=O)N1CCOCC1`, the growth is 104%.

For the compound `COC(C(=O)[C@@H](O)[C@@H](C)O)[C@@H]1Cc2cc3cc(O[C@H]4C[C@@H](O[C@H]5C[C@@H](O)[C@H](O)C(C)O5)[C@H](O)C(C)O4)c(C)c(O)c3c(O)c2C(=O)[C@H]1O[C@H]1C[C@@H](O[C@H]2C[C@@H](O[C@H]3C[C@@H](O)[C@H](OC)C(C)O3)[C@@H](O)C(C)O2)[C@H](O)C(C)O1` (stereo partly drawn), the growth is 1.1% (active).

Consider `CC1=C(C(=O)OC(C)C)C(c2ccc3c(c2)OCO3)NC(=S)N1` (stereo not drawn), for which the growth was 115%.

As for `O=C(/C=C/c1ccccc1)c1cccc(OCCCOc2cccc(C(=O)/C=C/c3ccccc3)c2)c1`, the growth is 42.2%.

A further assay concerns KM12 colon. The description is as above. Conditions: 10 µM unless noted.
In the case of `C=C1C(=O)O[C@H]2[C@H]1CC/C(COC(=O)NCc1cc[nH]c1)=C\CC[C@@]1(C)O[C@@H]21`, the growth was 78.2%.

On to `CSc1nc2sc3c(c2c(=O)n1-c1ccc([N+](=O)[O-])cc1)CCCCC3`, for which the growth is 101%.

For `O=C(Nn1c2c(sc1=NCc1ccccc1)C(=O)c1ccccc1C2=O)c1cc2ccc1CCc1ccc(cc1)CC2`, the growth is 74.8%.

For `O=C(CN1C(=O)CCC1=O)Nc1ncc(Cc2ccc(F)cc2)s1`, the growth is 103%.

Consider `Cc1ccc(NC(=S)NNC(=S)NNc2ccccc2)cc1C`, for which the growth was 90.8%.

Consider `CCN(CC)CCOc1ccc(C(=C(C)c2ccc(Cl)cc2)c2ccc(OCCN(CC)CC)cc2)cc1`, for which the growth is -79% (active).

With `COC(=O)[C@]1(C)CCC[C@]2(C)[C@H]3C[C@H]4C(C(C)C)=C[C@]3(CC[C@H]21)[C@H]1[C@@H]4[C@@H](OCCC#N)CC[C@@H]1OCCC#N`, the growth was 40.2%.

For the compound `COc1ccc(-c2cc(-c3ccc(Cl)cc3)c(C#N)c(=O)n2CCCCC(=O)Nc2ccccc2N)cc1`, the growth is 39.4%.

For `C=C1C(=O)O[C@H]2[C@H]1CC/C(COC(=O)NCc1ccc(Cn3c(=O)sn(CCI)c3=O)cc1)=C\CC[C@@]1(C)O[C@@H]21`, the growth is 91.5%.

As to `CC(=O)OC[C@]12CCC(C)(C)C[C@H]1[C@@]1(O)[C@H](O)C[C@@H]3[C@@]4(C)CCCNC(C)(C)[C@@H]4CC[C@@]3(C)[C@]1(C)CC2`, the growth is 113%.

`Cc1cc(=O)[nH]c2c(C#N)cnn12`: the growth was 107%.

As to `O=C(OCc1ccc2c(Cl)cc(Cl)c(O)c2n1)n1cncn1`, the growth was 21.8%.

Turning to `O=C1/C(=C/c2ccc(-c3ccc(Br)cc3)o2)SC(=S)N1CCc1ccc(O)cc1`, the growth is 42.9%.

Consider `O=C1CC(N2C(=O)/C(=C/C(Cl)=C\c3ccc([N+](=O)[O-])cc3)SC2=S)C(=O)N1c1ccc(Cl)cc1` (stereo not drawn), for which the growth was 12.4%.

As for `CCN(CC)c1nc(SCc2ccccc2Cl)ncc1C`, the growth is 108%.

In the case of `N#Cc1c(-c2ccccc2)cc(-c2ccccc2)n(CCCCCC(=O)Nc2ccccc2N)c1=O`, the growth is 55.3%.

On to `CCS/C(Nc1ccccc1)=C(\C#N)C(=O)N/N=C/c1ccc(Cl)cc1Cl`, for which the growth was 28%.

Turning to `N#CC1=C(N)Oc2c(sc3c(Br)cccc23)C1c1ccc(F)cc1` (stereo not drawn), the growth is 23.1%.

On to `O=C(Cn1c2c(c3ccccc31)CCCC2)Nc1ccc(-c2nc3ccccc3s2)cc1`, for which the growth was 101%.

As to `COc1cc(-c2csc(NC(=O)c3cc(-n4cnc(C)c4)cc(C(F)(F)F)c3)n2)cc(OC)c1OC`, the growth was 56.4%.

In the case of `CCN(CC)CCCN1C(=O)c2c(c(C)c3c(oc4cc(O)ccc43)c2C)C1=O`, the growth was -59.3% (active).

For `COc1cc2oc(-c3cccc(NC(=O)c4cccc(Br)c4)c3)cc(=O)c2c(OC)c1OC`, the growth is 40.4%.

For the compound `O=C(Cn1c(=O)sc2nc3ccccc3nc21)Nc1ncc(Cc2cccc(Cl)c2Cl)s1`, the growth was 99.9%.

Consider `COc1ccc(OC)c(C(=O)/C=C/c2cc3c(c(OC)c2OC)OCO3)c1`, for which the growth was 55%.

In the case of `COC(=O)CCC(=O)C(=O)OC`, the growth is 2.17% [10 mM] (active).

Consider `O=C1c2c(c3c4ccccc4[nH]c3c3ccc4ccccc4c23)C(=O)N1CCN1CCCCC1`, for which the growth was 48%.

On to `CCO/C=N/C1=C(C#N)C(c2ccc(OC)cc2)c2sc3c(F)cccc3c2O1` (stereo not drawn), for which the growth is 25.3%.

Consider `COCCn1c(-c2csc(-c3cn(C)c4ccc(OC)cc34)n2)cc2cccnc21`, for which the growth was 21.5%.

For `CN1C(=O)/C(=C/c2cn(-c3ccccc3)nc2-c2ccccc2)SC1=S`, the growth was 102%.

With `CC(C)NC1CCC(Nc2ccnc3cc(Cl)ccc23)CC1` (stereo not drawn), the growth is 110%.

Turning to `O=S(=O)(Nc1cc(Br)c(O)c2ccccc12)c1ccc(F)cc1`, the growth was 86.4%.

Regarding `CCN(CC)CCOc1ccc(-c2c(-c3ccccc3)c(=O)oc3ccccc23)cc1`, the growth was 100%.

As for `O=C(/C=C/c1cn(-c2ccccc2)nc1-c1ccc([N+](=O)[O-])cc1)c1ccc(Cl)cc1`, the growth is 41.8%.

With `Cc1cc2c(O)c(-c3cccc(Cl)c3)c3sc(=O)oc3c2cc1C`, the growth was 64.3%.

As to `Cc1cccc(Cl)c1NC(=O)c1ccc2nc(NC(=O)NCCN(C)C)sc2c1`, the growth is 97.1%.

In the case of `O=C(c1ccccc1)C1C(=O)N2C(=S)N(c3ccccc3)C(=O)C2C1c1ccc(Cl)cc1` (stereo not drawn), the growth was 104%.

Turning to `N#Cc1nc(-c2ccccc2)oc1S(=O)(=O)N1CCOCC1`, the growth is 97.8%.

As for `COC(C(=O)[C@@H](O)[C@@H](C)O)[C@@H]1Cc2cc3cc(O[C@H]4C[C@@H](O[C@H]5C[C@@H](O)[C@H](O)C(C)O5)[C@H](O)C(C)O4)c(C)c(O)c3c(O)c2C(=O)[C@H]1O[C@H]1C[C@@H](O[C@H]2C[C@@H](O[C@H]3C[C@@H](O)[C@H](OC)C(C)O3)[C@@H](O)C(C)O2)[C@H](O)C(C)O1` (stereo partly drawn), the growth was 13.7%.

As to `CC1=C(C(=O)OC(C)C)C(c2ccc3c(c2)OCO3)NC(=S)N1` (stereo not drawn), the growth is 108%.

Take `O=C(/C=C/c1ccccc1)c1cccc(OCCCOc2cccc(C(=O)/C=C/c3ccccc3)c2)c1`: the growth is 25.7%.

The values are drawn from PubChem BioAssay (NCI).
